Test results taken from PubChem BioAssay AID743126 (The Scripps Research Institute Molecular Screening Center, 2013).
About 2,100 (0.57%) of roughly 370,000 compounds were called active. This is one part of a sample in which actives are shown more often than they occur.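 Rule for the calls: active = inhibition above mean plus 3 SD of compounds lying within the high and low control bounds (cut at about 19% in these data); inactive = the rest.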

Molecular target: Group 3 secretory phospholipase A2 (Homo sapiens) (UniProt Q9NZ20)
Assay: HGIII-sPLA2 enzyme inhibition – biochemical, QFRET, BODIPY PC-A2 liposome substrate, primary screen (AID 743126);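 note: 0% = median of test compound wells and 100% = no enzyme DMSO wells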
Details: QFRET BODIPY PC-A2 liposome hydrolysis, fluorescence; at 12.2 µM; stronger effect = higher value

Sequence of Group 3 secretory phospholipase A2 (Homo sapiens) (Q9NZ20 whole entry, looked up): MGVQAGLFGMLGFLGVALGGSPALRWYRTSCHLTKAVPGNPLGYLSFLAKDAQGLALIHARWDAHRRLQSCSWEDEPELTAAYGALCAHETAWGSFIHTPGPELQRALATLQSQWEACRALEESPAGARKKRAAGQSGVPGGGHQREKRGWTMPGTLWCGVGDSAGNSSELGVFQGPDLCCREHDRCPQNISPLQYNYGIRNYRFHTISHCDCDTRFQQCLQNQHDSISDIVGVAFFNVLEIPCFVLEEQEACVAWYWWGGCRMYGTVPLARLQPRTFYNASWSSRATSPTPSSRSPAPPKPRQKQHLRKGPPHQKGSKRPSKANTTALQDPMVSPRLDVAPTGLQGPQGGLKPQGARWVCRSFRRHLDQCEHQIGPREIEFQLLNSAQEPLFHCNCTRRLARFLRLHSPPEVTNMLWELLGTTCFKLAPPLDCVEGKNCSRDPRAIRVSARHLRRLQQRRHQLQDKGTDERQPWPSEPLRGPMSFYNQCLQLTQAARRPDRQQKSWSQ

inhibition, active:
S=C(NNC(=S)NC1CC2CCC1C2)NC1CC2C=CC1C2 (centres undefined) 19.5%, COCCn1c(SCC(=O)Nc2cc(OC)ccc2OC)nc2c(c1=O)SC(C)C2 (centres undefined) 20.3%, COc1ccccc1OCCn1c(SCC(N)=O)nc2ccccc21 22.2%, Cc1nnc(Sc2nc3c(c(=O)[nH]c(=O)n3C)n2Cc2ccccc2)s1 19.7%, O=C(NNC(=S)NC1CCCCC1)c1ccccc1Cl 20.1%, Cc1cc(-n2nc(C)cc2C)n2ncc(-c3ccccc3)c2n1 21.3%, C/C(=N\Nc1ccc(Cl)nn1)c1ccccc1O 23.4%, CCCCCCCCCCOC(=O)C[N+](C)(C)CC1CCCCC1O (centres undefined) 19.3%, CC(NC(=O)COC(=O)Cn1cc(C(F)(F)F)ccc1=O)c1ccccc1 (centres undefined) 19.8%, CCc1cc(-c2n[nH]c(=S)n2CC(C)C)cs1 19.6%, Cc1c(Cl)cccc1NC(=S)NCc1ccc2c(c1)OCO2 19.5%, Brc1ccccc1C1Nc2cccc3cccc(c23)N1 27.1%, O=C(CCl)NNc1cccc(Cl)n1 71%, COc1ccccc1OCC(=O)OCn1c(SC)nnc(C)c1=O 21.3%, COc1ccc(Cl)cc1C(=O)NNC(=S)NC1CCCC1 26.5%, NC(c1csc(NC(=O)Nc2ccccc2Oc2ccccc2)n1)c1ccccc1Cl (centres undefined) 24.4%, Oc1ccc2ccccc2c1N=Nc1nccs1 19.4%

inhibition, inactive:
Cc1ccc(C2CC(c3cccc(Br)c3)n3nc(N)nc3N2)cc1 (centres undefined) 9.36%, S=C(Nc1ccc(Br)cc1Cl)NC1CCN(Cc2ccccc2)CC1 0.32%, CCOc1ccc(N2CC(C(=O)NCc3ccccn3)CC2=O)cc1 (centres undefined) 0.93%, O=C(NCCC1=CCCCC1)C1CCN(S(=O)(=O)c2ccc(Cl)s2)CC1 -2.99%, O=C(NCc1cccs1)C1CCCN(S(=O)(=O)c2ccc([N+](=O)[O-])cc2)C1 (centres undefined) 2.84%, Cc1ccc(OCc2nnc(SC/C=C/c3ccccc3)n2Cc2ccco2)cc1 -14.9%, CCCCCOc1ccc(CSC2=NCCN2)cc1[N+](=O)[O-] -1.57%, Cc1c[nH]c2cccc(-c3ccc(Cl)cc3)c12 -16.5%, CCOc1ccc(/C=N\NC(=O)c2c(C)nc3cc(C)ccn23)cc1 1.86%, CC(=O)NN1C(=O)c2ccccc2NC1c1ccccc1 (centres undefined) 4.64%, COC(=O)c1cccc(Cn2ccc3ccc(-c4ccc5ccn(C(=O)C6CCCCC6)c5c4)cc32)c1 -3.82%, CNC(=S)N/N=C/c1ccc(OCc2ccccc2)c(Br)c1 0.16%, COP(=O)(O)CNC(=O)OCc1ccccc1 2.13%, CCOC(=O)C1(Cc2ccccc2)CCN(Cc2cn(C(C)=O)c3ccccc23)CC1 -23.2%, CN1C[C@]2(C=C3CCCCC3n3c(=O)n(-c4ccccc4)c(=O)n32)N=C1NC(=O)c1ccccc1 (some centres undefined) -6.07%, CCOC(=O)[C@]12CCCC=C1N(Cc1ccc(OC)cc1)C(=O)[C@@H]2CC(=O)N1CCOCC1 3.77%, Cc1ccccc1NC(=O)C1CCN(C(=O)NC2CCCCC2)CC1 -4.04%, COC(=O)[C@H](C(C)C)N(CCc1cn(Cc2ccccc2)nn1)S(=O)(=O)c1ccc(F)cc1Br -2.33%, COCC(=O)N[C@@H]1C[C@@H]2O[C@@H](CO)CC[C@@H]2O[C@@H]1CCc1ccc(-c2ccccc2)cc1 -1.64%, CCCCNC(=O)C[C@H]1C(=O)N(Cc2ccc(OC)cc2)C2=CCCC[C@@]21C(=O)OCC 12.9%, O=C(CN1CCN(c2ccc(O)cc2)CC1)Nc1ccc(-c2ccccc2)cc1 2.26%, Nc1[nH]c(C(=O)c2ccc(Br)cc2)c(-c2ccc3c(c2)OCO3)c1C(=O)NCCc1c[nH]c2ccccc12 -43.9%, O=C(NCc1ccco1)C1CCCN(S(=O)(=O)c2ccc(Cl)s2)C1 (centres undefined) -7.36%, Cc1ccc(S(=O)(=O)N2CCOCC2)cc1C(=O)Nc1ccccc1N1CCCC1 1.07%, CCCCn1c(N)c(N(CCOC)C(=O)c2sc3ccccc3c2Cl)c(=O)[nH]c1=O 5.32%, O=C(CSc1nnc(COc2ccccc2)n1-c1ccc(Cl)cc1)Nc1ccc2c(c1)OCO2 -14.5%, COc1cc(NC(=O)C2CCCN(S(=O)(=O)c3ccc(C(C)(C)C)cc3)C2)cc(OC)c1 (centres undefined) 2.94%, O=S1(=O)c2ccc(Br)cc2OC[C@@H](Cc2ccccc2)N1Cc1cn(Cc2ccco2)nn1 -4.54%, N#Cc1ccc(OC[C@@H](O)CN2CCC(C(O)(c3ccccc3)c3ccccc3)CC2)c(F)c1 -15.8%, CCOC(=O)N1CCN(C(=O)C[C@H]2C[C@@]3(C(=O)OC)C(=C[C@H](C(C)(C)C)O[C@@H]3C)N(Cc3ccc(Cl)cc3Cl)C2=O)CC1 -6.16%, CC(NC(=O)COC(=O)C1CCN(S(=O)(=O)c2ccccc2C(F)(F)F)CC1)c1ccccc1 (centres undefined) -13.3%, C[C@@H]1COc2cccc(N3CCCC3)c2S(=O)(=O)N1C 2.99%, O=C(CSc1nnc(-c2cccs2)n1Cc1ccco1)c1ccc2c(c1)OCO2 -35.9%, CCOC(=O)N1CCN(C(=O)C[C@@H]2C(=O)N(CCc3ccc(Cl)cc3)C3=CCCC[C@]32C(=O)OCC)CC1 -8.77%, COC(CNC(=O)[C@H](Cc1ccccc1)NC1(C(=O)NC2CCCCC2)CCCCC1)OC -3.08%, CC(C)CNc1cccc2c1S(=O)(=O)N(Cc1cn(Cc3ccccc3C(F)(F)F)nn1)Cc1ccccc1O2 6.58%, CCN(CC)C(=O)CC[C@@H]1CC[C@]2(CCCN(S(=O)(=O)C3CCCCC3)C2)O1 11.9%, CCCOc1ccc(Oc2c(Cl)cnn(Cc3cccc4ccccc34)c2=O)cc1 3.84%, O=C(N/N=C1\CCSC1)c1cc(Cl)ccc1O 13.2%, O=S1(=O)c2ccc(N3CCN(Cc4ccccc4F)CC3)cc2Oc2ccccc2CN1Cc1cn(Cc2ccc(Cl)cc2)nn1 -0.32%, Cc1ccc(CSc2nnc(SCC(=O)NN=Cc3cc(Br)ccc3F)s2)cc1 8.12%, COc1cc(C(=O)NNC(=O)c2ccc(S(=O)(=O)N3CCCCC3)cc2)cc(OC)c1OC -8.86%, COC(=O)C1CN(CC(C)C)CCS(=O)(=O)N1Cc1ccc(F)cc1 (centres undefined) 5.81%, Nc1[nH]c(/C=C2/CCCCC2n2[nH]c(=O)n(-c3ccccc3)c2=O)c(Cc2ccccc2)[n+]1Cc1ccccc1 (centres undefined) -5.57%, C[C@@H]1CN([C@@H](C)CO)C(=O)c2cccc(NC(=O)Nc3cccc4ccccc34)c2O[C@H]1CN(C)S(=O)(=O)c1ccccc1F -21.9%, CC(C)c1ccc(NC(=S)NC2CC3C=CC2C3)cc1 (centres undefined) 0.31%, CCSc1nnc(SCC(=O)NNC(=O)c2ccccc2F)s1 4.1%, CCC(=O)OCCCN1C(=O)CCC12CCC(c1ccccc1)CC2 (centres undefined) -0.68%, COc1ccccc1NC(=O)COC(=O)COc1ccccc1F -4.78%, COc1ccccc1C(=O)NC1CCCCN(C(C)C)C1=O (centres undefined) 12.1%, CCCCC(=O)N[C@@H]1CC[C@@]23CCCN2C(=O)CCC[C@H]3[C@H]1C 7.19%, CN(C)Cc1cn(-c2ccc(-c3noc4c3C(=O)N(CC(=O)N3CCOCC3)CC4)cc2)nn1 1.51%, COc1ccccc1OCc1nnc(SCC(N)=O)n1-c1ccccc1 1.71%, c1csc(-c2nnc(SCc3nc4ccccc4[nH]3)o2)c1 -4.46%, O=C(CSc1nnc(-c2cccc(Cl)c2)n1Cc1ccco1)Nc1ccc(OCc2ccccc2)cc1 -12.1%, O=C(CCCCCN1C(=O)C2C3C=CC(C3)C2C1=O)Nc1ccccc1 (centres undefined) -2.11%, CCOC(=O)C1CCN(C(=O)C(C)(C)NC(=O)Nc2ccccc2Cl)CC1 0.81%, CCOC(=O)C(CC)Sc1ncnc2c1nnn2-c1ccc(F)cc1 (centres undefined) -1.68%, Cc1cccc(-n2cnc(C(=O)Nc3cccnc3)c2)n1 8.64%, CCCCCCCCNS(=O)(=O)/C=C/c1cc(C)ccc1CNC(=O)OC(C)(C)C -4.97%, COC(=O)[C@H](C(C)C)N1CCc2nnn(Cc3ccc(C)cc3)c2-c2ccccc2S1(=O)=O -9.33%, COc1ccc(CSc2nnc(-c3cccc(C)c3)n2C)cc1 11.9%, CCOC(=O)C(=Cc1ccccc1)C(=O)c1ccccc1 8.51%, Fc1ccc2nc(COCc3nc4ccc(F)cc4[nH]3)[nH]c2c1 -3%, O=C(Nc1cccc(Cl)c1)OC1CC2CC1[C@H]1CCCCN1[C@H]2Cc1ccccc1 (some centres undefined) -3.5%, CCCCOC(=O)CCCc1ccc([N+](=O)[O-])cc1[N+](=O)[O-] 1.12%, O=C1CC[C@@]23CCCN2C(=O)CCC[C@H]3[C@H]1Cc1ccccc1 3.91%, O=C(NC1CCCC1)C1CSCCS(=O)(=O)N1Cc1ccccc1 (centres undefined) 2.48%, COc1ccc(C(=O)OCCN2CCN(C3CN(Cc4cn(Cc5ccccc5F)nn4)S(=O)(=O)C3)CC2)cc1OC (centres undefined) -1.33%, Cc1ccc2[nH]c(C(=O)O)c(NC(=O)c3ccccc3[N+](=O)[O-])c2c1 -10.3%, CC(=O)Nc1ccc(Oc2ccc3c(c2)C(=O)NC3=O)cc1 1.41%, CCCC[C@H](C(=O)N(CC)c1ccccc1)[C@@H](O)c1ccc2ccccc2c1 -3.7%
